According to paper PMC11062922 (Nature Chemical Biology, 2023):
Where two headings read alike, the source gives them in different places.

Assays:
Set-up in all cases: species or system human, MV4-11 + K-562 + COLO205 + SK-N-BE2 + OVCAR-8
DYRK1A = conditions: read-out: apparent Kd, n = 1
MYLK3 = conditions: read-out: apparent Kd, n = 1
STK10 = conditions: read-out: apparent Kd, n = 1
CDKL5 = conditions: read-out: apparent Kd, n = 1
LATS1 = conditions: read-out: apparent Kd, n = 1
MARK4 = conditions: read-out: apparent Kd, n = 1
PLK4 = conditions: read-out: apparent Kd, n = 1
PRKD2 = conditions: read-out: apparent Kd, n = 1
PRKD3 = conditions: read-out: apparent Kd, n = 1
TNK2 = conditions: read-out: apparent Kd, n = 1
FLT3 = conditions: read-out: apparent Kd, compound concentrations: 100 nM and 1000 nM (sheet 'Samples'), n = 1
PTK2 = conditions: read-out: apparent Kd, compound concentrations: 100 nM and 1000 nM (sheet 'Samples'), n = 1
ERCC2 = conditions: read-out: apparent Kd, compound concentrations: 100 nM and 1000 nM (sheet 'Samples'), n = 1
FER = conditions: read-out: apparent Kd, compound concentrations: 100 nM and 1000 nM (sheet 'Samples'), n = 1
PTK2B = conditions: read-out: apparent Kd, compound concentrations: 100 nM and 1000 nM (sheet 'Samples'), n = 1
RPS6KA6 = conditions: read-out: apparent Kd, compound concentrations: 100 nM and 1000 nM (sheet 'Samples'), n = 1
PRKCD = conditions: read-out: apparent Kd, n = 1
CDK7 = conditions: read-out: apparent Kd, compound concentrations: 100 nM and 1000 nM (sheet 'Samples'), n = 1
PRKCQ = conditions: read-out: apparent Kd; compound concentrations: 100 nM and 1000 nM (sheet 'Samples'), CATDS: 1.8945184174552199E-2; n = 1
PRKAA1 = conditions: read-out: apparent Kd; compound concentrations: 100 nM and 1000 nM (sheet 'Samples'), CATDS: 2.1062710392343101E-2; n = 1
[1] = compound concentrations:100 nM and 1000 nM (sheet 'Samples')

## CNc1nccc(-c2ccc3c(N)n[nH]c3c2)n1 [GSK2206003A]
DYRK1A; compound concentrations: 100 nM and 1000 nM (sheet 'Samples'), CATDS: 5.2030559523690803E-2
  potency estimated from few doses: 1.37 µM
MYLK3; compound concentrations: 100 nM and 1000 nM (sheet 'Samples'), CATDS: 6.3436586084605395E-2
  potency estimated from few doses: 0.601 µM
STK10; compound concentrations: 100 nM and 1000 nM (sheet 'Samples'), CATDS: 6.2859781396148603E-2
  potency estimated from few doses: 0.622 µM

## O=C(Nc1n[nH]c2nc(-c3ccccc3O)ccc12)C1CC1 [SB-711880]
CDKL5; [1]
  potency estimated from few doses: 1.45 µM
LATS1; [1]
  potency estimated from few doses: 1.03 µM
MARK4; [1]
  potency estimated from few doses: 1.68 µM
MYLK3; [1]
  potency estimated from few doses: 0.219 µM
PLK4; [1]
  potency estimated from few doses: 0.867 µM
PRKD2; [1]
  potency estimated from few doses: 0.712 µM
PRKD3; [1]
  potency estimated from few doses: 0.57 µM
STK10; [1]
  potency estimated from few doses: 1.2 µM
TNK2; [1]
  potency estimated from few doses: 0.517 µM

## Nc1nccc(-c2ccc3c(N)n[nH]c3c2)n1 [GSK1034945A]
DYRK1A; [1]
  potency estimated from few doses: 0.117 µM
MARK4; [1]
  potency estimated from few doses: 1.79 µM
MYLK3; [1]
  potency estimated from few doses: 0.0655 µM
PRKD2; [1]
  potency estimated from few doses: 2.03 µM
STK10; [1]
  potency estimated from few doses: 1.12 µM

## NS(=O)(=O)c1ccc(N/C=C2\C(=O)Nc3ccc4ncsc4c32)cc1 [GW297361X]
CDKL5; compound concentrations: 100 nM and 1000 nM (sheet 'Samples'), CATDS: 5.4362762723509199E-2
  potency estimated from few doses: 0.448 µM
FLT3; CATDS: 4.1021562023835299E-2
  potency estimated from few doses: 0.799 µM
MYLK3; compound concentrations: 100 nM and 1000 nM (sheet 'Samples'), CATDS: 0.13217199419509801
  potency estimated from few doses: 0.106 µM
PRKD2; compound concentrations: 100 nM and 1000 nM (sheet 'Samples'), CATDS: 2.8859084082920799E-2
  potency estimated from few doses: 2.2 µM

## CCC(CC)(CC)n1cnc2c(N)ncnc21 [SKF-97620]
PTK2; CATDS: 2.8719302746770599E-2
  potency estimated from few doses: 1.14 µM

## COc1ccc(Nc2nccc(NCCNC(=O)Nc3cc(C)ccc3C)n2)cc1 [GSK1379899A]
ERCC2; CATDS: 4.8239081355384503E-2
  potency estimated from few doses: 1.27 µM
FER; CATDS: 5.8591090270846503E-2
  potency estimated from few doses: 0.821 µM
PRKD2; compound concentrations: 100 nM and 1000 nM (sheet 'Samples'), CATDS: 5.1330821571124501E-2
  potency estimated from few doses: 1.1 µM
PTK2B; CATDS: 5.6831578265935698E-2
  potency estimated from few doses: 0.876 µM
RPS6KA6; CATDS: 5.53882917247734E-2
  potency estimated from few doses: 0.926 µM

## Cl.Cl.NC[C@H](CC1CCCCC1)NC(=O)c1ccc(-c2ccnc3[nH]ccc23)s1.NC[C@H](CC1CCCCC1)NC(=O)c1ccc(-c2ccnc3[nH]ccc23)s1 [GSK1581428A]
LATS1; [1]
  potency estimated from few doses: 1.12 µM
PRKCD; [1]
  potency estimated from few doses: 0.719 µM

## CN[C@H](C#Cc1c(F)ccc2c1/C(=C/c1[nH]ccc1OC)C(=O)N2)CO.Cl [RO0283049-001]
CDKL5; compound concentrations: 100 nM and 1000 nM (sheet 'Samples'), CATDS: 0.200980885548627
  potency estimated from few doses: 0.0178 µM
FLT3; CATDS: 0.132856529197414
  potency estimated from few doses: 0.0313 µM
LATS1; compound concentrations: 100 nM and 1000 nM (sheet 'Samples'), CATDS: 5.43155260129227E-2
  potency estimated from few doses: 0.134 µM
MYLK3; compound concentrations: 100 nM and 1000 nM (sheet 'Samples'), CATDS: 2.9648763968158898E-2
  potency estimated from few doses: 0.504 µM

## COc1cc[nH]c1/C=C1\C(=O)Nc2ccc([N+](=O)[O-])c(N3CC[C@@H](O)C3)c21 [RO0504985-000]
CDKL5; compound concentrations: 100 nM and 1000 nM (sheet 'Samples'), CATDS: 0.118567124910979
  potency estimated from few doses: 0.0467 µM
FLT3; CATDS: 3.5682803402027001E-2
  potency estimated from few doses: 0.989 µM

## O=C1N=C(N[C@H](CO)c2ccccc2)S/C1=C\c1ccc2ncccc2c1 [RO4554339-000]
MYLK3; compound concentrations: 100 nM and 1000 nM (sheet 'Samples'), CATDS: 0.15441229792148201
  potency estimated from few doses: 0.303 µM
PRKD2; compound concentrations: 100 nM and 1000 nM (sheet 'Samples'), CATDS: 0.111650130871897
  potency estimated from few doses: 0.671 µM

## Cl.Cl.NCC(NC(=O)c1cc(-c2ccnc3[nH]ccc23)cs1)c1ccccc1.NCC(NC(=O)c1cc(-c2ccnc3[nH]ccc23)cs1)c1ccccc1 (stereo not drawn) [GSK1229959A]
CDK7; CATDS: 2.3944449367716902E-2
  potency estimated from few doses: 0.349 µM
CDKL5; compound concentrations: 100 nM and 1000 nM (sheet 'Samples'), CATDS: 5.0422739373742101E-2
  potency estimated from few doses: 0.0332 µM
DYRK1A; compound concentrations: 100 nM and 1000 nM (sheet 'Samples'), CATDS: 1.8409243102770301E-2
  potency estimated from few doses: 1.2 µM
ERCC2; CATDS: 2.07815599628208E-2
  potency estimated from few doses: 0.649 µM
MYLK3; compound concentrations: 100 nM and 1000 nM (sheet 'Samples'), CATDS: 2.3428006567825201E-2
  potency estimated from few doses: 0.382 µM
PRKCD; compound concentrations: 100 nM and 1000 nM (sheet 'Samples'), CATDS: 2.3457230282112398E-2
  potency estimated from few doses: 0.38 µM
PRKCQ
  potency estimated from few doses: 1.03 µM
PTK2B; CATDS: 1.9759894186564299E-2
  potency estimated from few doses: 0.828 µM

## CC(C)(CO)CNC(=O)c1ccc2c(c1)/C(=N/Nc1ccc(S(N)(=O)=O)cc1)C(=O)N2 [GW301784X]
CDKL5; [1]
  potency estimated from few doses: 0.172 µM

## Cl.Nc1nc(-c2ccc3c(c2)C(=Cc2cc(Br)c(O)c(Br)c2)C(=O)N3)cs1 [GW407323A]
CDKL5; compound concentrations: 100 nM and 1000 nM (sheet 'Samples'), CATDS: 9.5267986760985093E-2
  potency estimated from few doses: 0.0737 µM
DYRK1A; compound concentrations: 100 nM and 1000 nM (sheet 'Samples'), CATDS: 7.6450134498411204E-2
  potency estimated from few doses: 0.11 µM
MARK4; compound concentrations: 100 nM and 1000 nM (sheet 'Samples'), CATDS: 2.9036597376729201E-2
  potency estimated from few doses: 1.63 µM
MYLK3; compound concentrations: 100 nM and 1000 nM (sheet 'Samples'), CATDS: 0.25523575381679198
  potency estimated from few doses: 0.0172 µM
PRKD2; compound concentrations: 100 nM and 1000 nM (sheet 'Samples'), CATDS: 3.4430997277348899E-2
  potency estimated from few doses: 0.812 µM
PRKD3; compound concentrations: 100 nM and 1000 nM (sheet 'Samples'), CATDS: 3.1520603000909302E-2
  potency estimated from few doses: 1.13 µM

## Cl.Cn1c(=O)c(Cc2ccccc2F)cc2cnc(NC3CCOCC3)nc21 [RO3305377-001]
CDK7; CATDS: 3.4029245989281497E-2
  potency estimated from few doses: 0.38 µM
ERCC2; CATDS: 3.95504986982557E-2
  potency estimated from few doses: 0.299 µM
FER; CATDS: 3.5160978159500297E-2
  potency estimated from few doses: 0.361 µM
PLK4; compound concentrations: 100 nM and 1000 nM (sheet 'Samples'), CATDS: 2.6104796567006299E-2
  potency estimated from few doses: 0.613 µM
PRKAA1
  potency estimated from few doses: 0.98 µM
PTK2B; CATDS: 3.3520584845693903E-2
  potency estimated from few doses: 0.39 µM
PTK2; CATDS: 2.57578339913308E-2
  potency estimated from few doses: 0.63 µM
RPS6KA6; CATDS: 2.9562664752210699E-2
  potency estimated from few doses: 0.485 µM
TNK2; compound concentrations: 100 nM and 1000 nM (sheet 'Samples'), CATDS: 3.6301330504794102E-2
  potency estimated from few doses: 0.342 µM

## COc1cc2ncn(-c3cc(OCc4ccccc4S(C)(=O)=O)c(C#N)s3)c2cc1OC [GSK319347A]
MYLK3; compound concentrations: 100 nM and 1000 nM (sheet 'Samples'), CATDS: 9.2768404511317695E-2
  potency estimated from few doses: 1.19 µM
PLK4; compound concentrations: 100 nM and 1000 nM (sheet 'Samples'), CATDS: 8.6919710650877405E-2
  potency estimated from few doses: 1.39 µM
